# Pin1 inhibitor = qHTS Assay to Find Inhibitors of Pin1 | Peptidyl-prolyl cis-trans isomerase NIMA-interacting 1 (Homo sapiens), Q13526 | Pin1 FP peptide displacement, HiFluor488, 10 min | Potency, µM (top dose mostly 115 µM), inactives show top-dose activity, negative = inhibition, usual class: inhibitors | 390,000 compounds, 0.009% hits; active means well fitted inhibition curve with a large enough effect in the polarisation, with a control signal flat, not every such curve was filed as active; inconclusive means small, poorly fitted or top-dose-only effect, or effect the other way, or a change in a side signal; inactive means no such curve, though single readings can be large or run the other way; the % refers to the polarisation; further: on the % scale 0 is the no-effect control and ±100 the full control effect
# Tb PFK inh-1 = qHTS Assay to Find Inhibitors of T. brucei phosphofructokinase | Potency, µM (doses to about 57.5 µM), inactives show at the highest dose activity, negative = inhibition, hits mostly inhibitors | 330,000 compounds, 0.17% hits | ATP-dependent 6-phosphofructokinase (Trypanosoma brucei brucei), O15648 | T. brucei PFK, ADP-Glo luminescence;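 further: 0% = uninhibited 1x PFK enzyme wells and -100% = no-enzyme wells; nearly all actives have a fitted effect of over 60% in size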
# Target sequence (O15648 whole entry, looked up): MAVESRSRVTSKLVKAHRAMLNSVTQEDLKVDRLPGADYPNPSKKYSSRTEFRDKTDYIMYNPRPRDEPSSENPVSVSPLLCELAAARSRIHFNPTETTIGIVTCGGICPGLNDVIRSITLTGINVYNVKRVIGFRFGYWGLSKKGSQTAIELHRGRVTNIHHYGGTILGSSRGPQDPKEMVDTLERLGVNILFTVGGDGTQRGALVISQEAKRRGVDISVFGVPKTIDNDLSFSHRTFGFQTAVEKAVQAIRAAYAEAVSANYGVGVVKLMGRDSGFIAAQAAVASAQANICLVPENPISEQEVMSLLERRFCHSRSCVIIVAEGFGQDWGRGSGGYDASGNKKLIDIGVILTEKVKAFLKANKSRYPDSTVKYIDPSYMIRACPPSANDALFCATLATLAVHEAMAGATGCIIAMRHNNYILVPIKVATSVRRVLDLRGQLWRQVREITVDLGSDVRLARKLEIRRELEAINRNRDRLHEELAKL
#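 PFK 1.25 nM, F6P 0.5 mM, ATP 0.1 mM, 0.1 M TEA pH 8.0, 5 mM MgCl2, 0.01% Tween20, 0.1% BSA; 45 min RT. ADP-Glo readout. qHTS titration up to 57 uM; curves fitted, compounds curve-classed.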
# VDR inh = Inhibitors of the vitamin D receptor (VDR): qHTS; VDR-SRC2-3 peptide fluorescence polarization, 2 h; AID 504847, 2011; Potency, µM, for the others: max response, negative = inhibition, hits mostly inhibitors; 400,000 compounds, 0.93% hits; Vitamin D3 receptor (Homo sapiens), P11473; further: on the % scale 0 is the no-effect control and ±100 the full control effect
#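 Compounds are added to VDR with labelled SRC2-3 coactivator peptide and held 2 h at room temperature. Inhibition of the VDR–peptide interaction is then read as a change in fluorescence polarization.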
# Tb PGK inh = qHTS Assay to Find Inhibitors of Phosphoglycerate Kinase. PGK/GAPDH coupled, Kinase-Glo luminescence, 60 min. 380,000 compounds, 0.043% hits. Phosphoglycerate kinase, glycosomal (Trypanosoma brucei brucei), P07378. Potency, µM (doses to about 57.5 µM), for inactives: at the top dose activity change, negative = inhibition, most hits filed as inhibitors; further: on the % scale 0 is the no-effect control and ±100 the full control effect; nearly all actives have a fitted effect of over 60% in size
#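 Luminescent ATP detection (Kinase-Glo Plus) follows a 60-minute room-temperature incubation, with wells lacking PGK as controls. Buffer: 100 mM TEA (pH 7.6), 5 mM MgCl2, 0.01% Tween-20. Coupling enzyme GAPDH (100 nM final) supplies unstable 1,3-BPG in-well.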
# GLS inhibitor = qHTS for Inhibitors of Glutaminase (GLS) | Potency, µM (highest dose often 45.5 µM), inactives show at the top dose activity change, negative = inhibition, actives largely listed as inhibitors | AID 624170, 2012 | 410,000 compounds, 0.21% hits | GLS enzymatic activity, qHTS titration; further: on the % scale 0 is the no-effect control and ±100 the full control effect
#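 hKGA; 45 mM KH2PO4 pH 8.2 + 0.02% Tween-20; cpd via pin tool; 1 mM Gln soln; GluOx/HRP/Amplex Red; RT 30 min; fluor. t0 & final.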
# Tb PFK KinaseGlo = Tb PFK orthogonal confirmatory assay using ATP depletion (Kinase-Glo Plus) as an alternative measure of Tb PFK activity: Hit Validation; 1,100 compounds, 47% hits; shares compounds with Tb PFK inh-1; Tb PFK enzyme, ATP depletion, Kinase-Glo Plus luminescence; Potency, µM (top dose mostly 57.5 µM), without a hit: at the highest dose inhibition; calls by dose curve; further: nearly all actives have a fitted effect of over 60% in size
# Tb PFK inh-2 = Inhibitors of T. brucei phosphofructokinase: Hit Validation; shares compounds with Tb PFK inh-1; purified T. brucei PFK, ADP-Glo luminescence, 45 min; Potency, µM (series often up to 57.5 µM), without a hit: top-dose activity change, negative = inhibition, most hits filed as inhibitors; 1,100 compounds, 41% hits; AID 504637, 2011;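 further: plate controls were full PFK enzyme control for no effect and no enzyme control for full effect; nearly all actives have a fitted effect of over 60% in size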
# * = called active by the depositor; i = inactive; ? = inconclusive; · = no result shown; [ ] = dose if it differs, or a comment. Rows were chosen to be rich in hits. Some 1.1% of all compounds tested hit in one or more screens of this group. Unless noted, the call rests on the fitted dose curve; in most records, active means well fitted curve in the direction sought with a large enough effect; inconclusive means small, poorly fitted or top-dose-only effect, or another doubt; inactive means no such curve, though single readings can be large; an effect the other way counts as inactive or inconclusive. Potency means the concentration at half of the fitted maximal effect.
SMILES,Pin1 inhibitor,Tb PFK inh-1,VDR inh,Tb PGK inh,GLS inhibitor,Tb PFK KinaseGlo,Tb PFK inh-2
CC(NC(=O)C1CCN(C(=O)c2cccs2)CC1)c1ccc(S(N)(=O)=O)cc1 (stereo not given),-2%,?,-22%,-6%,-10%,-32%,?
Cc1cc([C@@H]2CCCN2C)on1,·,·,9%,·,·,·,·
CCc1nnc(NC(=O)CCc2nc(C3=CCN(C)CC3)no2)s1,-6%,0%,-9%,-8%,-14%,·,·
O=C(O)c1ccccc1Nc1cccc(C(F)(F)F)c1,-3%,-5%,?,-4%,4%,·,·
COc1ccc(N2C(=O)CS(=O)C(c3ccccc3)C2=O)cc1 (stereo not given),1%,?,35µM*,-11%,-2%,?,-19%
O=C(c1cccs1)N1CCC(C(=O)O)(c2ccccc2)CC1,·,·,·,-7%,-4%,·,·
CCN1C(=O)C(=C2C=C(C)N(Cc3ccco3)C(C)=C2)C(=O)N(CC)C1=S,-4%,-3%,2%,-8%,0%,·,·
Cc1ccc(S(=O)(=O)N2CCCCC2)cc1NC(=O)CN1CC=C(c2ccccc2)CC1,?,-1%,0%,-9%,0%,·,·
N#CCCn1cc(C(=O)Nc2ccccc2Cl)c(-c2ccc([N+](=O)[O-])cc2)n1,0%,1%,-3%,i,2%,·,·
O=C(C1CCN(c2ncnc3c2nc2n3CCCCC2)CC1)N1CCN(c2cccc(Cl)c2)CC1,-5%,9.5µM*,-11%,3%,17%,24µM*,?
COc1ccc(C(=O)OCC2CN2c2cccc([N+](=O)[O-])c2)cc1 (stereo not given),·,·,·,·,-8%,·,·
C[C@]12CCC(=O)C=C1CC[C@@H]1[C@H]3CC[C@](C)(O)[C@@]3(C)CC[C@@H]12,·,·,·,·,-6%[99.4 µM],·,·
Cc1ccc(-c2nc3c(c(SCC(=O)Nc4cccc(C(=O)O)c4)n2)Cc2cccc(C)c2O3)cc1,?,1.7µM*,6%,·,·,1.1µM*,?
Cc1nn(C(C)(C)C)c(C)c1/C=N/OC(=O)Nc1ccc(Cl)cc1,?,1%,10%,-3%,5%,·,·
CC(C)n1ncc2c(C(=O)Nc3ccc(S(N)(=O)=O)cc3)cc(C3CC3)nc21,7%,?,-9%,-8%,-6%,-33%,?
CCOc1cccc(N2C(=O)/C(=C/c3ccco3)C(=O)NC2=S)c1,-7%,?,?,?,?,?,?
O=[N+]([O-])c1ccc(N/N=C/c2ccc(O)c(O)c2O)c(S(=O)(=O)N2CCOCC2)c1,?,?,?,-1%,?,?,?
COC(=O)C1CCN(C(=O)c2cc(-c3ccco3)nc3ccccc23)CC1,·,2.7µM*,-12%,?,?,?,-26%
O=C(Nc1cccc(-c2nnn(CC(=O)N3CCc4ccccc4C3)n2)c1)C1CCC1,18%,24µM*,5%,-5%,25%,13µM*,?
O=C(C1CCN(S(=O)(=O)c2cccnc2)CC1)N1CCN(c2cccc(Cl)c2)CC1,-7%,21µM*,-19%,-2%,3%,?,-28%
O=C(Nc1ccc(Cl)cc1)Nc1nccs1,-5%,-9%,-9%,-4%,22%,·,·
Cc1[nH]c2ccccc2c1C(=O)CN1C(=O)C(=O)N(Cc2ccco2)C1=O,3%,?,-6%,6%,11%,-28%,?

# Screening results as filed in PubChem.
